Assay [1] can be described thus: compounds altering viability of human ES cells (AID 493140).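 Further: cells exposed to compounds for four days before counting.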 The following applies: human embryonic stem cell survival screen; stronger effect = higher value.
For assay [2], the system named is Aerobactin synthetase IucA (Klebsiella pneumoniae). Put plainly: inhibition of K. pneumoniae IucA enzyme – biochemical, Tocris library, absorbance (AID 1345561).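 Further: 100% = enzyme without compound and 0% = no enzyme.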 The following applies: purified IucA enzyme assay, absorbance (OD) read-out; stronger effect = lower value;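 tested at 8 µM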.
Assay [3] can be described thus: viability loss with induced miR-34 in A549 – imaging, A549 dox-inducible miR-34, nuclei and caspase counts, primary screen (AID 1347080;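 active means compounds whose cell count with miR-34 switched on is under 0.7 times the count with it off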). The following applies: A549 miR-34 inducible, Hoechst nuclei count, 48 h.
The nature of assay [4]: galactose survival enhancers in mitochondrial complex I cybrids – cell-based, galactose medium, ATP luminescence, primary screen (AID 1645843;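 active means z-score of at least 1.8 in each of two replicates, scored against plate mean and spread of sample wells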;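 further: positive z means more ATP and so rescue of galactose-driven cybrid death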). The following applies: complex I mutant cybrid cells, 72 h, stronger effect = higher value.
Assay [5] has as its system Hepatitis C virus NS3 helicase. Kind of assay: blockers of NS3h binding to ssDNA – biochemical, fluorescence polarization, LOPAC1280 library, primary screen (AID 687035; in the data active means inhibition above about 37%). The following applies: Purified HCV NS3 helicase, Cy5-dT15 ssDNA binding fluorescence polarization; stronger effect = higher value; concentration not given here.
Assay [6] in a line: compounds altering Cy5-DNA-NS3h complex signal – biochemical, LOPAC1280, artefact control for HCV NS3 helicase inhibitor project (AID 687037). The conditions noted are these: Cy5-DNA-NS3h complex fluorescence interference counterscreen.
The nature of assay [7]: blockers of cellular phospholipid synthesis – cell-based, LOPAC library, screen 4, primary screen (AID 1347384). The following applies: animal cells, phospholipid biosynthesis inhibition screen; at 10 µM.
Assay [8] can be described thus: P. berghei load reduction in hepatocytes – cell-based, HepG2, luciferase luminescence, HepG2 viability, primary screen (AID 624349; in the data active means parasite load remaining mostly below about 12%, no sharp cut-off; inactive means mostly above about 10%;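 further: 100% = mean of DMSO negative control wells on the same plate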). The conditions noted are these: P. berghei liver stage in HepG2, luciferase luminescence, concentration not given here; parasite load remaining: stronger effect = lower value; viability: measured here: HepG2 viability without parasites.
A short description of assay [9]: MELAS cybrid and Rieske KO viability enhancers – cell-based, MELAS cybrids, Rieske KO mouse fibroblasts, CellTiter-Glo, primary screen (AID 1508586;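 active means mean z-score across replicates of 1.96 or higher in either the MELAS or the Rieske mutant cell line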;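 further: z relative to plate mean and SD of compound and empty wells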). The following applies: low glucose. On the technique in general: ATP-based viability assays read luminescence as a measure of living cells.
The nature of assay [10]: compounds altering circadian rhythm period length – cell-based, LOPAC library, luminescence reporter (AID 2774).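 Further: values are relative to mean of DMSO wells on each plate.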 The conditions noted are these: circadian reporter cells, at 7 µM, actives lie on both sides.
The nature of assay [11]: chitosan synthesis blockers in C. neoformans – flow cytometry, Cibacron Brilliant Red staining (AID 1347148).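 Further: compound exposure lasted three days at 37 degrees C.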 The following applies: Cryptococcus neoformans chitosan, stronger effect = lower value; at 10 µM unless noted. A general note: Flow cytometry measures light scatter and fluorescence of single cells or particles in a stream.
Setting [12] is: stronger effect = lower value, cell number ratio, induced over uninduced.
[13] abbreviates: measured here: relative caspase fold change +Dox/-Dox.
Where [14] appears, read: measured here: total cells with miR-34 induction, stronger effect = lower value.
Where [15] appears, read: measured here: total cells without miR-34 induction.
Setting [16] is: MELAS cybrid survival, CellTiter-Glo 48 h, stronger effect = higher value.
Where [17] appears, read: Rieske KO mouse fibroblast survival, CellTiter-Glo 72 h.

Where “and” joins values, the source holds several entries; their conditions need not be identical. Identical values can stand only once. Calls of active or inactive are those of the source. Unless noted, how the calls were made is not given here.

As for `O=C(O)CCC/C=C\C[C@@H]1[C@@H](/C=C/[C@@H](O)COc2cccc(Cl)c2)[C@H](O)C[C@@H]1O`, the survival in assay [1] was 113 (inactive). For the same compound, the remaining activity in assay [2] is 110% (inactive). The fold change in [3] (setting [12]) is 0.943 (inactive) and 0.93 (inactive) and 0.921 (inactive); in assay [3] (setting [13]), 1.66 and 1.25 and 1.86. Besides, the cell count in [3] (setting [14]) was 5470 and 5960 and 8580; in assay [3] (setting [15]), 5810 and 6400 and 9320. Further, in [4], the z-score is -0.155 (inactive).
Take `Clc1ccc2c(c1)N=C(N1CCNCC1)c1ccccc1N2`: in assay [5], the inhibition is -2% (inactive). Also, the fluorescence ratio (interference) in [6] was 1 (inactive). In addition, the remaining activity in [2] is 102% (inactive). Further, the fold change in assay [3] (setting [12]) was 1.02 (inactive) and 0.994 (inactive); in assay [3] (setting [13]), 1.15 and 0.797. Further, the cell count was 7100 and 7380 in [3] (setting [14]); 6990 and 7420 in assay [3] (setting [15]). The call in assay [7] was inactive. In addition, the z-score in assay [4] was -0.785 (inactive) and -0.84 (inactive).
Take `CN/C(=C/[N+](=O)[O-])NCCSCc1ccc(CN(C)C)o1`: the parasite load remaining in [8] was 43.4% (inactive) and 51.6% (inactive). For the same compound, in assay [8], the viability is 47.5% and 107%. In addition, the remaining activity in assay [2] was 114% (inactive). Also, the fold change is 0.9 (inactive) and 0.849 (inactive) and 0.891 (inactive) in assay [3] (setting [12]); 0.927 and 0.503 and 1.27 in assay [3] (setting [13]). The cell count is 8480 and 7980 and 9140 in assay [3] (setting [14]); 9410 and 10300 in assay [3] (setting [15]). For the same compound, the z-score in [9] (setting [16]) is -0.0746 (inactive) and -0.291 (inactive); in assay [9] (setting [17]), -0.171 and 0.538; in assay [4], -0.09 (inactive) and 0.3 (inactive).
In the case of `Nc1ncnc2n[nH]c(Nc3ccc(F)cc3)c12`, in assay [8], the parasite load remaining is 34.8% (inactive). Besides, the viability in [8] came to 85.8%. The inhibition in assay [5] is -5% (inactive). Also, in assay [6], the fluorescence ratio (interference) was 1 (inactive). Besides, in [2], the remaining activity was 105% (inactive). In addition, the z-score in assay [9] (setting [16]) is -0.494 (inactive); in assay [9] (setting [17]), 0.733; in [4], 0.375 (inactive) and 0.16 (inactive).
Take `NC(N)=NC(N)=Nc1cccc(Cl)c1`: the period change in assay [10] was 0.15 h (inactive). Also, the inhibition in assay [5] is -4% (inactive). Further, the fluorescence ratio (interference) in assay [6] was 1 (inactive). Moreover, in assay [2], the remaining activity is 77.4% (inactive). Besides, the fold change is 0.947 (inactive) and 0.85 (inactive) in assay [3] (setting [12]); 1.12 and 1.01 in [3] (setting [13]). The cell count is 10300 and 7530 in [3] (setting [14]); 10900 and 8860 in assay [3] (setting [15]). Besides, the outcome in assay [7] was inactive. Besides, the z-score in assay [4] was -0.165 (inactive) and -0.935 (inactive).
Regarding `Cn1cnc2c(NCc3ccccc3)nc(NCCO)nc21`, the period change in [10] is 0.235 h (inactive). In addition, the survival in assay [1] is 92.8 (inactive). In addition, the inhibition in [5] was -2% (inactive). In addition, the fluorescence ratio (interference) in assay [6] is 0.9 (inactive). Further, in [2], the remaining activity is 120% (inactive). The fold fluorescence in [11] is 4.59 [at 167.6 µM] (inactive). For the same compound, the result in [7] was inactive. In [4], the z-score is 0.355 (inactive) and 0.005 (inactive).
For the compound `O=C(Nc1ccccc1)c1cc([N+](=O)[O-])ccc1Cl`, in [10], the period change was -0.23 h (inactive). In assay [5], the inhibition was -5% (inactive). The fluorescence ratio (interference) in assay [6] is 1 (inactive). For the same compound, the remaining activity in assay [2] was 120% (inactive). Further, in [11], the fold fluorescence was 3.58 [at 180.7 µM] (inactive). Moreover, in assay [7], the compound was classed as inactive. For the same compound, the z-score in assay [9] (setting [16]) is -0.372 (inactive); in assay [9] (setting [17]), 0.0531; in assay [4] it was -0.715 (inactive) and -0.72 (inactive).
For `Cc1ccc(C(=O)Cn2c3c(sc2=N)CCCC3)cc1`, the remaining activity in [2] is 107% (inactive). In addition, in [11], the fold fluorescence is 5.78 [at 174.6 µM] (inactive). In addition, the results for the z-score in assay [9] (setting [16]), in assay [9] (setting [17]) and in assay [4] were 1.05 (inactive), -0.573 and -0.225 (inactive), respectively.
With `O=[N+]([O-])c1cccc2c(Br)[nH]nc12`, in assay [10], the period change was -0.085 h (inactive). In addition, the inhibition in assay [5] is -1% (inactive). For the same compound, the fluorescence ratio (interference) in [6] is 0.9 (inactive). The remaining activity in assay [2] is 94.1% (inactive). Also, in assay [11], the fold fluorescence was 16.8 [at 206.6 µM] (inactive). In addition, the result in [7] was inactive. The z-score in [4] was 1.04 (inactive) and -0.23 (inactive).
Regarding `CCc1ccc2c(-c3cccc(Cl)c3)nc(=O)n(CC)c2n1`, the inhibition in assay [5] was -2% (inactive). For the same compound, the fluorescence ratio (interference) in [6] is 1 (inactive). Besides, the remaining activity in assay [2] was 124% (inactive). The fold change is 1.11 (inactive) and 0.913 (inactive) in assay [3] (setting [12]); 1.55 and 0.664 in [3] (setting [13]). The cell count in assay [3] (setting [14]) is 9380 and 8340; in [3] (setting [15]) it was 8460 and 9140. Besides, the outcome in assay [7] was inactive. Besides, the z-score in [4] is 1.02 (inactive) and -0.175 (inactive).

As usually defined, the remaining activity is the signal under treatment as a percentage of the control signal. In general, inhibition refers to the drop in the measured response relative to a control, in per cent. Usually viability stands for a read-out of living cells in per cent, often relative to untreated cells.

The record behind these values is PubChem BioAssay.
